{"source": "PubChem BioAssay (EPA / NIEHS)", "note": "Active and inactive are the calls of the source. The calls were made as follows: active = hit-call score of the fitted dose curve at least 0.9, where 1 is the maximum; inactive = score below 0.9.", "data": [{"test": "BSK_hDFCGF_Proliferation: Cell Proliferation Assessment in the BioMAP Diversity Plus: hDFCGF Assay (AID 2283059);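 also: curves fitted for both rise and fall of signal versus DMSO baseline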", "conditions": "primary human foreskin fibroblasts", "procedure,_shortened": "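This proliferation readout used SRB total-protein staining of human foreskin fibroblasts […], normalized to DMSO with bidirectional curve fitting.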", "values": [{"compound": "Oc1ccccc1", "outcome": "inactive"}, {"compound": "COc1cc(C(=O)NC2CCN(C)CC2)ccc1Nc1ncc2c(n1)N(C1CCCC1)CC(F)(F)C(=O)N2C", "AC50": "4.95 µM (active)"}, {"compound": "C[C@]12CC[C@@H]3c4ccc(O)cc4CC[C@H]3[C@@H]1CCC2=O", "AC50": "17.6 µM (active)"}, {"compound": "CN(C)C(=O)C1(N2CCCCC2)CCN(CC[C@@]2(c3ccc(Cl)c(Cl)c3)CN(C(=O)c3ccccc3)CCO2)CC1", "AC50": "5.15 µM (active)"}, {"compound": "CN(C)c1ccc(C(=C2C=CC(=[N+](C)C)C=C2)c2ccc(N(C)C)cc2)cc1", "AC50": "1.39 µM (active)"}, {"compound": "O=C(O)Cn1c(=O)n(Cc2ccc(Br)cc2F)c(=O)c2ccc(Cl)cc21", "outcome": "inactive"}, {"compound": "CCCCCCCCOC(=O)c1cc(O)c(O)c(O)c1", "AC50": "4.32 µM (active)"}, {"compound": "O=C(OCCCCCCOC(=O)c1ccccc1)c1ccccc1", "outcome": "inactive"}, {"compound": "O=C(O)c1ccccc1C(=O)OCc1ccccc1", "outcome": "inactive"}, {"compound": "Cc1ccc2oc(CN(Cc3ccccc3)C(=O)Nc3c(F)cc(F)cc3F)c(-c3ccc(Cl)cc3)c2c1", "outcome": "inactive"}, {"compound": "Cc1oc2c(NC(=O)c3c(Cl)cccc3Cl)cccc2c1C(C)(C)O", "AC50": "14.1 µM (active)"}, {"compound": "c1ccc2n[nH]nc2c1", "outcome": "inactive"}, {"compound": "CC[C@@H]1C[C@H](N(Cc2cc(C(F)(F)F)cc(C(F)(F)F)c2)C(C)=O)c2cc(C(F)(F)F)ccc2N1C(=O)OC(C)C", "outcome": "inactive"}, {"compound": "CO[C@H]1/C=C/O[C@@]2(C)Oc3c(C)c(O)c4c(O)c(c(/C=N/N5CCN(C)CC5)c(O)c4c3C2=O)NC(=O)/C(C)=C\\C=C\\[C@H](C)[C@H](O)[C@@H](C)[C@@H](O)[C@@H](C)[C@H](OC(C)=O)[C@@H]1C", "AC50": "19.4 µM (active)"}, {"compound": "O=C(O)c1ccccc1-n1cc(C(=O)O)c(=O)c2cc(Nc3c(F)cc(F)cc3Cl)c(Cl)cc21", "outcome": "inactive"}, {"compound": "COc1cccc([C@H](O)C2CCN(CCc3ccc(F)cc3)CC2)c1OC", "outcome": "inactive"}, {"compound": "CC1(C)NC(=O)N(c2ccc([N+](=O)[O-])c(C(F)(F)F)c2)C1=O", "outcome": "inactive"}, {"compound": "CC/C(=C(/CC)c1ccc(O)cc1)c1ccc(O)cc1", "AC50": "7.02 µM (active)"}, {"compound": "CCCCCCCCCCCO", "AC50": "20 µM (active)"}, {"compound": "Cc1cc(F)ccc1-c1cc(N2CC[C@@H](O)[C@H]2CO)ncc1N(C)C(=O)C(C)(C)c1cc(C(F)(F)F)cc(C(F)(F)F)c1", "AC50": "10.9 µM (active)"}, {"compound": "Cc1cn([C@H]2C[C@H](N=[N+]=[N-])[C@@H](CO)O2)c(=O)[nH]c1=O", "outcome": "inactive"}, {"compound": "CCCCCCCC[Si](OCC)(OCC)OCC", "AC50": "28.3 µM (active)"}, {"compound": "O=C(O)Cc1cc(I)c(Oc2ccc(O)c(I)c2)c(I)c1", "AC50": "13.7 µM (active)"}, {"compound": "CN1C(=O)CC[C@H]1c1cccnc1", "outcome": "inactive"}, {"compound": "O=c1c(-c2ccc(O)cc2)coc2cc(O)cc(O)c12", "AC50": "11.7 µM (active)"}, {"compound": "CCCC(=O)OCCC(C)C", "outcome": "inactive"}, {"compound": "Cc1occc1C(=O)Nc1ccc(C(=O)N2CCC(F)(F)/C(=C\\C(=O)N3CCC(N4CCCCC4)CC3)c3ccccc32)cc1", "outcome": "inactive"}, {"compound": "O=C1O[C@H]([C@@H](O)CO)C(O)=C1O", "outcome": "inactive"}, {"compound": "NC(=O)c1nc(-c2cccc(-c3cc(F)ccc3OCC(F)(F)C(F)(F)F)c2)n[nH]1", "AC50": "31.1 µM (active)"}, {"compound": "CC(C)(C)c1csc(-c2cc3cc(OCc4ccccc4CC(=O)O)ccc3o2)n1", "AC50": "9.8 µM (active)"}, {"compound": "O=C(Nc1ccc(Cl)cc1)Nc1ccc(Cl)c(Cl)c1", "AC50": "0.477 µM (active)"}, {"compound": "CC(C)(O)c1ccc(CNC(=O)c2cccnc2Oc2ccc3nonc3c2)cc1", "outcome": "inactive"}, {"compound": "c1ccc(C[n+]2cccc3ccccc32)cc1", "outcome": "inactive"}, {"compound": "O=C=NCCCCCCN=C=O", "outcome": "inactive"}, {"compound": "CCOC(=O)O[C@H](C)OC(=O)c1ccc2c(c1)cc(C(=O)NC1CCN(C(C)C)CC1)n2Cc1cc(-c2ccc(Cl)s2)on1", "AC50": "1.72 µM (active)"}, {"compound": "O=c1[nH]sc2ccccc12", "AC50": "0.281 µM (active)"}, {"compound": "OC12N=C(c3ccccc3)SC1Cc1cc(Cl)ccc12", "note": "(stereo not drawn)", "outcome": "inactive"}, {"compound": "Cc1cccc2ccccc12", "outcome": "inactive"}]}]}
